# In PMC6792352, “Limited Chemical Structural Diversity Found to Modulate Thyroid Hormone Receptor in the Tox21 Chemical Library” (Environmental Health Perspectives, 2019):
# Tested on: thyroid hormone receptor (endogenous TRα and TRβ)
# Design: species or system GH3-TRE-Luc (rat pituitary); GH3-TRE-Luc luciferase reporter, antagonist mode against 1 nM T3, loss of signal, qHTS
# Settings: read-out: Average AC50 (uM) GH3-TRE-Antag, antagonist mode, 1 nM T3, no GH3 cytotoxicity hit
row,SMILES,AC50
1,O=c1c(-c2ccc(O)cc2)coc2cc(O)ccc12 [Daidzein],87.6 µM
2,COCc1c(C(C)C)nc(C(C)C)c(/C=C/[C@@H](O)C[C@@H](O)CC(=O)O)c1-c1ccc(F)cc1 [Cerivastatin sodium],13.7 µM
3,"c1ccc(-c2cccc(-c3ccccc3)c2)cc1 [1,1':3',1''-Terphenyl]",50.3 µM
4,CCCCC(CC)COC(=O)/C=C/c1ccc(OC)cc1 (stereo not drawn) [2-Ethylhexyl trans-4-methoxycinnamate],> 90 µM
